# Bioassay records from PubChem.
# TDP1 block: inhibitors of human tyrosyl-DNA phosphodiesterase TDP1. Q9NUW8. 350,000 tested, 0.28% active. Potency, µM (doses to about 130 µM), for inactives: at the highest dose activity change, negative = inhibition, most hits filed as inhibitors. recombinant TDP1, AlphaScreen DNA substrate cleavage; note: potency is the fitted concentration of half-maximal effect; % is set by controls: 0 for no effect and ±100 for the full control effect; nearly all actives have a fitted effect of over 40% in size
# Target sequence (Q9NUW8 whole entry, looked up): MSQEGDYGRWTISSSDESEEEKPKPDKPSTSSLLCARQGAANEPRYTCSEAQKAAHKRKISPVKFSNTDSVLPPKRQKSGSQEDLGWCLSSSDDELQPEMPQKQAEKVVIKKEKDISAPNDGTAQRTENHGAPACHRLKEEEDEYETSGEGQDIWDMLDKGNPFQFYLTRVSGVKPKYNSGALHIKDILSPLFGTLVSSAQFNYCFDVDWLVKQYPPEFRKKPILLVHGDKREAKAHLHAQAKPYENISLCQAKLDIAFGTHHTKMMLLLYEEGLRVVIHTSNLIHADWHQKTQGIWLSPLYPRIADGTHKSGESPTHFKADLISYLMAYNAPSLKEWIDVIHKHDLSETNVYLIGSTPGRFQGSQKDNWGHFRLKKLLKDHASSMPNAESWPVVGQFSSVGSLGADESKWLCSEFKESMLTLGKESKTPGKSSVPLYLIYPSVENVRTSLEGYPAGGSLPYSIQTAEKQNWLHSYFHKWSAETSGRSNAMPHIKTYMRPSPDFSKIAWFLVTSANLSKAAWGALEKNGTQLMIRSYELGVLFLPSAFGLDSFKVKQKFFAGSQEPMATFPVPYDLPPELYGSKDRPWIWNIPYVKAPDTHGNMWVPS
#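 Tdp1 1 nM final; 15 min RT w/ cpd; substrate 15 nM, 5 min; beads 10 ug/ml, 10 min; AlphaScreen read. Neg ctrl: no enzyme.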
# TGFb inhibitor: blocks TGF-b signaling | HepG2 CAGA-GFP TGF-b/SMAD3 reporter, GFP fluorescence, 18 h; TGF-beta stimulated, 500 pg/mL final | Potency, µM (titrated, usually from 46.1 µM), inactives show at the top dose activity, negative = inhibition, usual class: inhibitors | 410,000 tested, 1.2% active; note: potency is the fitted concentration of half-maximal effect; % is set by controls: 0 for no effect and ±100 for the full control effect; nearly all actives have a fitted effect of over 65% in size
#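 HEPG2 CAGA-GFP cells (1000/well, DMEM with 1% FBS) were pre-incubated 2 h at 37 degrees C, given compound by pin tool, then stimulated with TGF-beta at 500 pg/mL final for 18 h before per-cell GFP fluorescence imaging.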
# DT40 TDP1 CPT: DT40-hTDP1 cell growth loss with CPT; chicken DT40 Tdp1-/-;hTDP1 cells + 20 nM CPT, ATP luminescence, 48 h; Potency, µM (series often up to 46.2 µM), for the others: at the top dose activity change, negative = growth inhibition, most hits filed as inhibitors; 420,000 tested, 12% active; AID 686979; note: potency is the fitted concentration of half-maximal effect; % is set by controls: 0 for no effect and ±100 for the full control effect; nearly all actives have a fitted effect of over 55% in size
#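 Chicken DT40 Tdp1-/- cells complemented with human TDP1, 400 cells/well, exposed to compounds plus 20 nM camptothecin for at least 48 h at 37 C; viability read as ATP content by CellTiter-Glo luminescence.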
# IL1B secr inh: blocks inflammasome-driven IL-1 beta release. THP-1 LPS/ATP IL-1B secretion, AlphaLISA, 16 h; hits give low values. activity change, % at 57.5 µM. 360,000 tested, 4.7% active. AID 743279; in the data active = activity change below about -50%; inconclusive = mostly about -30% to -49%; note: % is set by controls: 0 for no effect and ±100 for the full control effect
#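 Secreted IL-1B measured by AlphaLISA bead assay after 16 h compound exposure of THP-1 cells; compounds (final up to 57.5 uM) added 1 h before LPS (250 ng/mL) and ATP (1.25 mM) stimulation; lower signal means less secretion.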
# HepG2 viability: HepG2 cytotoxicity, counter-screen for TGF-b inhibitors; HepG2 CAGA-GFP viability, ATP luminescence, 18 h; Potency, µM (titrated, usually from 46.1 µM), without a hit: top-dose activity change, negative = cytotoxicity, hits mostly cytotoxic; 410,000 tested, 0.76% active; AID 588856; note: potency is the fitted concentration of half-maximal effect
#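 HepG2 CAGA-GFP cells (1000/well, DMEM with 1% FBS) received compound, then TGF-beta at 500 pg/mL final, and were incubated 18 hours at 37 degrees C. Viability was read by CellTiter-Glo luminescence. Media-only wells were set as complete cell-killing and DMSO as no toxicity.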
# TDP1 cell noCPT: qHTS for Inhibitors of human tyrosyl-DNA phosphodiesterase 1 (TDP1): qHTS in cells in absence of CPT | DT40 Tdp1-/- hTDP1 cells, no CPT, ATP luminescence, 48 h | Potency, µM (doses to about 46.2 µM), without a hit: top-dose activity change, negative = growth inhibition, most hits filed as inhibitors | 420,000 tested, 15% active | AID 686978, 2013; note: potency is the fitted concentration of half-maximal effect; % is set by controls: 0 for no effect and ±100 for the full control effect; nearly all actives have a fitted effect of over 55% in size
#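 No-CPT arm: Tdp1-/-;hTDP1 DT40 cells (400/well) plus compounds, incubated ≥48 hr at 37 °C. Readout CellTiter-Glo luminescence.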
# The depositor's hits bear a star; ? = inconclusive; / = no result given; ! = a repeat was not active. The list is not random: actives were taken first. Their share in the collection is about 19%. Unless noted, calls come from the whole dose curve; as a rule, active = well fitted curve in the direction sought with a large enough effect; inconclusive = small, poorly fitted or top-dose-only effect, or another doubt; inactive = no such curve, though single readings can be large; an effect the other way counts as inactive or inconclusive.
SMILES,TDP1 block,TGFb inhibitor,DT40 TDP1 CPT,IL1B secr inh,HepG2 viability,TDP1 cell noCPT
Cc1cc(NC(=O)N2CCC(CN3CCOCC3)CC2)ccc1Br,4%,0%,?,/,-2%,-6%
COc1ccc(NC(=O)CN(C)C(=O)/C=C/c2cn(-c3ccccc3)nc2-c2ccc(C)cc2)cc1,0%,-13%,?,-8,0%,21µM*
CCCc1n(CC(O)COC2CCCCC2)c2ccccc2[n+]1C (stereo not drawn),2%,-4%,7.3µM*,-10,0%,3.7µM*
COc1cccc(-n2ccnc2SCC(=O)Nc2ccccc2F)c1,9%,-3%,0%,-70*,-5%,-29%
Cc1cccc(C(=O)NCCNC(=O)c2cccc(C)c2)c1,1%,-2%,-17%,74,-6%,29µM*
COc1ccccc1NC(=O)COC(=O)Cc1c[nH]c2ccccc12,8%,-7%,-26%,29,26%,3%
O=C(COC(=O)c1ccccc1)Nc1cc(S(=O)(=O)N2CCCCCC2)ccc1Cl,0%,-2%,?,25,-7%,?
Cc1c(-c2ccccc2)nc2ccccc2c1C(=O)NCc1cccs1,2%,4%,?,-6,0%,16µM*
CCCc1nnc(NC(=O)Cc2coc3cc(C)cc(C)c23)s1,6%,-13%,-18%,/,-22%,-23%
COc1ccccc1/C=C/c1nc(S(=O)(=O)c2ccccc2)c(N2CCC(C(N)=O)CC2)o1,7%,10%,?,-27,15%,?
CC(C)NC(=O)Nc1ccc2c(c1)C(=O)N([C@@H](C)CO)C[C@@H](C)[C@H](CN(C)Cc1ccccc1)OCCCC[C@H](C)O2,/,28%,-19%,-12,48%,?
Cc1ccc2c(=O)cc(C(=O)Nc3sc4c(c3C(=O)NCc3ccccc3)CCCC4)oc2c1C,4%,-4%,2%,/,-5%,-9%
COc1cccc(-c2cncnc2NCCc2cnc[nH]2)c1,/,/,2.6µM*,/,/,?
COc1ccc(CCNC(=O)c2ccc(Cl)cc2)cc1OC,2%,2%,-8%,-19,-24%,?
O=C(NC1CCN(c2ncccn2)CC1)c1ccccc1Cl,/,-3%,-6%,-12,-19%,-14%
COc1cccc(-c2ncc3ccccc3c2COC(=O)c2cccc(Br)c2)c1,0%,?,?,-15,0%,?
CSc1ccc(CN2CCC(C)(Oc3ccc(-n4ccnc4)cc3)C2)cc1 (stereo not drawn),/,-10%,18µM*,?,-37%,18µM*
CCN(CC)c1ccc(NS(=O)(=O)c2cc(-c3onc(C)c3C)ccc2OC)c(C)c1,5%,-30%,23µM*,/,-25%,?
Cc1nnc2ccc(N3CCCCC3)nn12,/,2%,27%,24,-34%,-6%
Cc1ccc(-c2ccc(CN3C(C)C(=O)N(Cc4cn(CC5CCCCC5)nn4)CCS3(=O)=O)cc2)cc1 (stereo not drawn),/,?,16µM*,?,-22%,16µM*
COc1ccc(N(CC(=O)Nc2cccc(C(=O)O)c2)S(=O)(=O)c2c(C)noc2C)cc1,3%,0%,-8%,1,-13%,0%
CSCCC1NC(=O)C(C(C)=NNC(N)=O)=C1O (stereo not drawn),/,0%,?,0,5%,16µM*
Cc1ccc(Cn2c(Sc3nnc(C)s3)nc3c2c(=O)[nH]c(=O)n3C)cc1,5%,-1%,?,-11,5%,23µM*
Cc1nc(C)c(-c2csc(Nc3ccc(S(N)(=O)=O)cc3)n2)s1,2%,-13%,?,-59*,9%,?
O=C(NCCc1ccc(Cl)cc1)c1c2c(nc3ccccc13)C(=O)N(C1CCCCC1)C2,2%,18%,15µM*,/,-3%,15µM*
SMILES,TDP1 block,TGFb inhibitor,DT40 TDP1 CPT,IL1B secr inh,HepG2 viability,TDP1 cell noCPT
CC(C)c1ccc(NC(=O)C2C3C=CC(CC3)C2C(=O)O)cc1 (stereo not drawn),/,-22%,-2%,-11,-25%,?
COc1ccccc1C(=O)N/C(=C\c1ccc(Br)cc1)C(=O)NCC(=O)O,0%,0%,5%,8,-11%,-12%
O=[N+]([O-])c1ccc(NC2CCN(Cc3ccccc3)CC2)c([N+](=O)[O-])c1,8%,?,?,-3,-36%,21µM*
O=C(NC1CCCCCC1)c1c2c(nc3ccccc13)CCN(Cc1ccccc1)C2,0%,8%,18µM*,-3,6%,29µM*
CC(=O)c1cccc(OCC(=O)N(C)CC(=O)NCc2ccco2)c1,7.1µM*,-1%,?,0,-5%,-20%
Cc1ccc(NCc2cccn2-c2nnc(N3CCCCCC3)s2)cc1,12%,-9%,?,/,-13%,16µM*
Cc1cc(NC(=O)CSc2nc3cc(Cl)ccc3o2)no1,/,1%,4.6µM*,46,-11%,2.6µM*
CC1=C(/C=C/C(C)=C/C=C/C(C)=C/C(=O)O)C(C)(C)CCC1O (stereo not drawn),11%,/,26µM*,/,/,21µM*
COc1ccc(CCN2C(=O)N(c3ccc(F)cc3)C(=O)C2CC(=O)Nc2ccc(OC)cc2)cc1 (stereo not drawn),4%,1%,12µM*,/,-8%,?
